# PubChem BioAssay AID430 (Sanford-Burnham Center for Chemical Genomics, 2006)
# Screen size: about 63,000 compounds; about 1,100 (1.7%) were called active. Cut-off read from the data, not from the text of the source: active = cytotoxicity above about 50%; inactive = the rest. The full list was thinned out, with actives kept by preference. Entries with a potency or affinity are not part of this list.
# Assay: cytotoxicity in HPDE-C7 cells, cell-based, fluorescence, HTS (AID 430);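 note: cells exposed to compound for 48 hours before viability readout; 0% = vehicle and 100% = reference cytotoxic drug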
# Details: HPDE-C7 pancreatic duct cells viability, at 10 µM, stronger effect = higher value
row,Structure (SMILES),cytotoxicity
1,COc1ccc(S(=O)(=O)CCC(=O)Nc2c(C)n(C)n(-c3ccccc3)c2=O)cc1,-10.2% (inactive)
2,O=C(Nc1cnn(Cc2ccccc2)c1)c1cc2nc(-c3ccco3)cc(C(F)(F)F)n2n1,6% (inactive)
3,CCS(=O)(=O)N1CCCC(C(=O)NCc2ccc3c(c2)OCO3)C1 (stereo not drawn),-13.3% (inactive)
4,CS(=O)(=O)c1ccc2nc(NC(=O)Oc3ccccc3)sc2c1,3.4% (inactive)
5,CC(C)Cc1cc(C(=O)NCc2cccs2)no1,-21.1% (inactive)
6,COc1ccc(-c2[nH]c(-c3cccc(OC)c3)nc2SCC(=O)NCc2ccco2)cc1,51.3% (active)
7,Cc1ccc(NC(=O)CC(O)(C(F)(F)F)C(F)(F)F)c(Br)c1,-3.8% (inactive)
8,CCc1cc2c3c(c(=O)oc2cc1OC)CCCC3,0% (inactive)
9,COc1ccc(C2C3=C(Nc4ncnn42)c2ccccc2CC3)cc1OC (stereo not drawn),32.9% (inactive)
10,Cn1cccc1Cc1nnc(SCC(=O)Nc2ccccc2)n1-c1ccc(F)cc1,0% (inactive)
11,CCOC(=O)C1CCN(C(=O)CNS(=O)(=O)c2cccs2)CC1,-14.6% (inactive)
12,CCOC(=O)CSc1nc(C)cc(=O)[nH]1,1.4% (inactive)
13,COc1ccc(CCNc2nc(-c3sc(N)nc3C)cs2)cc1OC,16% (inactive)
14,CS(=O)(=O)N1CCC(C(=O)NCc2ccc(F)cc2Cl)CC1,-2.6% (inactive)
15,Cn1c(=O)c2c(SC3CCCC3)nc(CC(C)(C)C)nc2n(C)c1=O,-9% (inactive)
16,Cc1nnc(SC(=O)N2c3ccccc3Sc3ccccc32)s1,-38% (inactive)
17,Cc1ccc2[nH]c3c(N4CCN(Cc5ccc6c(c5)OCO6)CC4)ncnc3c2c1,30.3% (inactive)
18,CCn1c2ccccc2c2cc(CN3CCN(C(=O)c4ccco4)CC3)ccc21,-25.2% (inactive)
19,Nc1nc(NC(=O)c2cccnc2)nn1-c1ccccc1,3.1% (inactive)
20,COCCNc1ncnc2c1cnn2Cc1ccc(Cl)cc1,31.2% (inactive)
21,CS(=O)(=O)N1CCC(C(=O)N2CCC(Cc3ccccc3)CC2)CC1,1.2% (inactive)
22,CCOc1ccccc1NC(=O)CSc1nccn1-c1ccccc1,-12.5% (inactive)
23,COc1ccc(-c2[nH]ncc2-c2ccc(Cl)cc2)c(O)c1,41.2% (inactive)
24,Oc1ccc(Nc2nc(-c3ccc(O)cc3)cs2)cc1,78.4% (active)
25,COc1ccc(N2CCN(CC(O)c3c[nH]c4ccc(OC)cc34)CC2C)cc1 (stereo not drawn),41.3% (inactive)

row,Structure (SMILES),cytotoxicity
1,OC(Cn1ccnc1)c1ccc(Cl)cc1Cl (stereo not drawn),-4.5% (inactive)
2,CCCn1c(=O)c(C(=O)NCc2ccccn2)c(O)c2ccccc21,-12.9% (inactive)
3,COC(=O)C1=C(N)OC2=C(C(=O)CC(C)(C)C2)C1c1ccoc1 (stereo not drawn),-0.4% (inactive)
4,O=C(CCCOc1ccc(Cl)cc1Cl)N1CCN(c2ccccn2)CC1,3.1% (inactive)
5,COC(=O)C(C)NS(=O)(=O)c1ccc(NC(C)=O)cc1 (stereo not drawn),-12.8% (inactive)
6,Cc1ccc(-c2noc(COc3ccccc3C)n2)cc1,-19.6% (inactive)
7,CC(=O)Nc1ccc(S(=O)(=O)N2CCSC2c2ccc(C)cc2)cc1 (stereo not drawn),0.6% (inactive)
8,Cc1cc(-c2ccccc2)c2c3c(cn2n1)c(=O)n(C)c(=O)n3C,2.6% (inactive)
9,COC(=O)CN1C(=O)CC(C)(C)S(=O)c2ccccc21 (stereo not drawn),-9.1% (inactive)
10,CCCCCc1c(C)nc(Nc2nc(C)c3cc(OC)ccc3n2)[nH]c1=O,-0.5% (inactive)
11,CC(=O)c1c(C)[nH]c(C(=O)N2CCc3ccccc32)c1C,1.3% (inactive)
12,COc1ccc2nc(SCC(N)=O)[nH]c2c1,-19.2% (inactive)
13,O=C(Nc1nnc(C2CC2)o1)c1ccc(S(=O)(=O)N2CCCc3ccccc32)cc1,73.6% (active)
14,C=CCOC(=O)C1=C(C)NC(SCC(=O)Nc2ccc(C)c(Cl)c2)=C(C#N)C1c1ccco1 (stereo not drawn),0.2% (inactive)
15,O=C(Nc1nc2ccccc2n1CCOc1ccccc1)c1ccco1,-12.8% (inactive)
16,Cc1nnc(NC(=O)c2ccc(S(=O)(=O)N3CCCCCC3)cc2)o1,7.5% (inactive)
17,CCOc1ccccc1OCCCCN1CCCC1,3% (inactive)
18,CC1CCCN(S(=O)(=O)c2cc(Cl)ccc2Cl)C1 (stereo not drawn),-32.2% (inactive)
19,Cn1c(SCc2c(F)cccc2Cl)nnc1-c1cccs1,-2.8% (inactive)
20,CCN1CCN(CC(=O)Nc2ccccc2)C(=O)C1=O,-4.7% (inactive)
21,Cn1c(NCc2ccco2)nc2c1c(=O)n(Cc1ccc(Cl)c(Cl)c1)c(=O)n2C,8% (inactive)
22,NC1=NC2(CCC(c3ccccc3)CC2)n2c(nc3ccccc32)N1 (stereo not drawn),77.1% (active)
23,CCN(CC)S(=O)(=O)c1cccc(C(=O)Nc2nncs2)c1,-14.1% (inactive)
24,O=c1[nH]c2ccccc2n1CCCN1CCN(C(c2ccccc2)c2ccccc2)CC1,-7.2% (inactive)
25,COc1ccccc1N1CCN(Cc2cccc(OC)c2OC)CC1,3.3% (inactive)

row,Structure (SMILES),cytotoxicity
1,COc1cc2c(cc1OC)CN(C(=O)c1ccccc1C(=O)O)CC2,-15.6% (inactive)
2,CCOC(=O)c1[nH]c(C)c(C(=O)NC(C)CC)c1C (stereo not drawn),1.4% (inactive)
3,CCOc1ccccc1NC(=O)CN(c1nccs1)S(=O)(=O)c1ccc(N)cc1,-20.7% (inactive)
4,O=C(N1CCOCC1)N1CCN(c2ccccn2)CC1,-15.7% (inactive)
5,COc1ccc(C(=O)CSc2nnc(-c3ccccn3)n2Cc2ccco2)cc1,-5% (inactive)
6,Cc1[nH]c(=O)[nH]c(=O)c1NC(=O)CSc1ncccc1-c1nc2ccccc2[nH]1,3% (inactive)
7,CC(C)n1c(Nn2cnnc2)nc2ccccc21,3.1% (inactive)
8,O=C(c1ccccc1)c1ccc(OCC(O)CN2CCOCC2)cc1 (stereo not drawn),6.6% (inactive)
9,COc1ccccc1NC(=O)C1=C(C)NC(SCC(=O)c2ccc(C)cc2)=C(C#N)C1c1ccco1 (stereo not drawn),36.6% (inactive)
10,O=C(Nc1ccc2nc(-c3ccccc3)oc2c1)c1ccco1,68.7% (active)
11,C=CCN(CC=C)c1nc2ccccc2nc1C(C#N)C(=O)OCCOC (stereo not drawn),1.9% (inactive)
12,CC1=C(C(=O)N(C)C)C(c2ccc(Cl)c(Cl)c2)NC(=O)N1 (stereo not drawn),-1.2% (inactive)
13,O=C(c1cc(F)c(F)cc1Cl)N1CCCCC1,-3% (inactive)
14,CCOc1ccc2[nH]c(=O)c(CN(Cc3cccs3)Cc3nnnn3C(C)(C)CC)cc2c1,12.9% (inactive)
15,COc1ccc(C2=CC(c3ccc(F)cc3)n3nnnc3N2)cc1 (stereo not drawn),-4% (inactive)
16,COc1ccccc1NC(=O)c1nnn(Cc2ccccc2)c1NC(C)=O,2.6% (inactive)
17,Cc1cccc2cc(CN(Cc3ccc(F)cc3)C(=O)N(C)C)c3nnnn3c12,5.9% (inactive)
18,CC(NS(=O)(=O)c1ccc(OCC(=O)N2CCOCC2)c(Cl)c1)c1ccccc1 (stereo not drawn),3.2% (inactive)
19,Cc1ccc(C)c(NC(=O)CCn2nc(C)cc2C)c1,-17.9% (inactive)
20,CCOC(=O)c1sc2nc(NC(=O)C3CC3)sc2c1C,16% (inactive)
21,Cc1ccc2c(c1)[nH]c1c(N3CCN(Cc4ccccc4)CC3)ncnc12,82.2% (active)
22,COc1cc2c(O)c3c(c(-c4ccc5c(c4)OCO5)c2cc1OC)C(=O)OC3,82.2% (active)
23,Cc1nn(CCC(=O)O)c2nc(-c3cccnc3)cc(C(F)(F)F)c12,-17.9% (inactive)
24,CCCn1c(=O)c(C(=O)Nc2ccncc2)c(O)c2ccccc21,31.4% (inactive)
25,CC1(C)CC(=O)C2=C(C1)NC(SCC(=O)Nc1ccccc1)=C(C#N)C21CCCCC1,-19.2% (inactive)

row,Structure (SMILES),cytotoxicity
1,COc1cccc(-c2nnc(NC(=O)c3ccc(S(=O)(=O)N4CC(C)OC(C)C4)cc3)o2)c1 (stereo not drawn),-5.9% (inactive)
2,C=C1[C@@H](C)C2[C@H](Cc3ccccc3)NC(=O)[C@]23OC(=O)CC[C@H](O)CCC[C@H](C)C/C=C/[C@H]3[C@@H]1O (stereo partly drawn),67.8% (active)
3,COC(=O)c1ccc(OC(=O)c2ccco2)cc1,-14.5% (inactive)
4,Cc1c(NC(=O)c2cc(-c3ccccc3)on2)c(=O)n(-c2ccccc2)n1C,-4.6% (inactive)
5,O=S(=O)(c1ccccc1)N1CCN(C2CCN(Cc3ccccc3)CC2)CC1,22.9% (inactive)
6,CN(c1ccc(O)cc1)c1nc(-c2ccccc2)cs1,8% (inactive)
7,Cc1cccn2c(=O)c3cc(C(=O)N4CCc5ccccc54)n(C)c3nc12,10.4% (inactive)
8,CCN(CCCNC(=O)C1CCN(S(=O)(=O)CC)CC1)c1ccccc1,-4% (inactive)
9,CN1CCN(S(=O)(=O)c2ccc(NC(=O)c3cccs3)cc2)CC1,-7.7% (inactive)
10,Cc1ccc(Oc2ccc(S(=O)(=O)N3CCOCC3)cc2C(N)=O)c(-n2nc3ccccc3n2)c1,53.1% (active)
11,CCCCN(Cc1ccccc1)c1ncnc2nc[nH]c12,-1% (inactive)
12,Cc1cc(C)c2c(c1)-c1c(ssc1=S)C(C)(C)N2C(=O)CSc1nncn1C,56.7% (active)
13,C/C=C/COC(=O)c1[nH]c2c(c1C)C(=O)CC(c1ccc(N(C)C)cc1)C2 (stereo not drawn),11.6% (inactive)
14,O=C1NC2(CCCCC2)N=C1c1ccccc1,-3% (inactive)
15,CCCC(=O)Nc1nnc(-c2ccc(Cl)s2)o1,1.2% (inactive)
16,COc1ccc2[nH]c(=O)c(CN(Cc3nnnn3Cc3ccc(F)cc3)CC3CCCO3)cc2c1 (stereo not drawn),-39.9% (inactive)
17,O=C(CSc1nnc(COc2ccc(Cl)cc2)o1)OC1CCCCC1,-7.9% (inactive)
18,Cc1cccc2cc3c(N)c(C(=O)N4CCOCC4)sc3nc12,67.6% (active)
19,OCC1OC(n2nc3ccccc3n2)C(O)C(O)C1O (stereo not drawn),-4.3% (inactive)
20,Cc1cc(NC(=O)COC(=O)C(Nc2ccc(C(F)(F)F)cc2Cl)C(C)C)no1 (stereo not drawn),54.8% (active)
21,COc1ccc(-c2nnnn2CCc2ccccc2)cc1,-7.2% (inactive)
22,CC(=O)C1=C(C)NC(SCC(=O)c2ccccc2)=C(C#N)C1CC(C)C (stereo not drawn),8.5% (inactive)
23,Cc1ccc(S(=O)(=O)C2(C(=O)N3CCN(C4CCCCC4)CC3)CC2)cc1,6.1% (inactive)
